Among the data in the supplement of paper PMC5940239 are percent growth values, retold here.

A number with no mark means an inactive call.

The test deals with Madurella mycetomatis MM55. The test is described as follows: percent growth relative to solvent control; higher = less inhibition, active = 20 or less. To be noted: 100 µM; 7 days.
Take `O=C(c1[nH]nc2c1CCCC2)N1CCN(Cc2ccc3c(c2)OCO3)CC1`: the percent growth is 81.8%.

`CC(C)(C)OC(=O)N1CCN(c2nccc(-c3ccc(-c4ccc(Cl)cc4)s3)n2)CC1`: the percent growth is 103%.

`COc1cc(Br)cc2cc(C(=O)Nc3cccc(C(F)(F)F)c3)c(=O)oc12`: the percent growth is 125%.

As to `COc1nc2ccc(Br)cc2cc1[C@@H](c1ccccc1)[C@@](O)(CCN(C)C)c1cccc2ccccc12`, the percent growth was 100%.

On to `CCCNC(=O)N1CCC2(CC1)CC(=O)c1cc(C)ccc1O2`, for which the percent growth was 102%.

With `CCOc1ccc(OCC(=O)Nc2cc(C)cc(C)c2)cc1`, the percent growth was 89.4%.

Take `CCOc1ccccc1NC(C)C(=O)Nc1cc(C(F)(F)F)ccc1N1CCOCC1` (configuration not stated): the percent growth was 76.7%.

Take `NCCCC(N)(C(=O)O)C(F)F` (configuration not stated): the percent growth is 133%.

Take `COc1ccccc1C(C)NCC(=O)Nc1cc(C(F)(F)F)ccc1Cl` (configuration not stated): the percent growth was 28.7%.

For the compound `O=C(Nc1ccccc1-c1nc2c(C(=O)O)cccc2o1)c1ccccc1`, the percent growth is 94%.

As for `Cn1ncc2c(N3CCOCC3)nc(NCCc3c[nH]c4ccccc34)nc21`, the percent growth was 37.3%.

For the compound `CC(C)(C)n1nc(Cc2cccc3ccccc23)c2c(N)ncnc21`, the percent growth was 69.6%.

Turning to `CC(=O)Nc1ccc(NC(=O)c2cc(-c3cc(Cl)ccc3O)[nH]n2)cc1`, the percent growth was 155%.

`O=C(NCCc1c[nH]c2ccccc12)c1cc2ccccc2oc1=O`: the percent growth is 109%.

As for `CNC1C(OC2C(OC3C(O)C(O)C(NC(=N)N)C(O)C3NC(=N)N)OC(C)C2(O)C=O)OC(CO)C(O)C1O` (configuration not stated), the percent growth was 119%.

Take `CC1CC1C(=O)NC1CCN(CC2(c3ccccc3)CCCCC2)CC1` (configuration not stated): the percent growth was 92.9%.

`Cc1cccnc1NC(=O)c1cccc(OCc2c(C)noc2C)c1`: the percent growth was 85.1%.

Turning to `N=C(N)c1ccc(OCCCCCOc2ccc(C(=N)N)cc2)cc1`, the percent growth is 48.7%.

As for `CC(=O)N1CCN(c2ccc(Oc3ccc(Cl)cc3O)cc2)CC1`, the percent growth is 102%.

With `CCc1cc(=O)n(C)c(SC(C)C(=O)Nc2ccc(F)cc2)n1` (configuration not stated), the percent growth is 61.1%.

`COC(=O)c1c(NC(=O)c2c(F)c(F)c(F)c(F)c2F)sc2c1CCCCC2`: the percent growth was 85.5%.

Consider `O=C(NCc1ccco1)N1CCN(Cc2ccc(Cl)s2)CC1`, for which the percent growth was 90.6%.
